Reference: the supplement of paper PMC10849652
Of roughly 7,900 targets only a part is listed; those with a hit were picked by preference. About 0.6% of all pairs of compound and target were hits.

Tests used:
Test in all cases: log2 fold change, soluble protein after heating vs DMSO (PISA); higher = thermal stabilisation; K562 cells, 10 uM, 30 min; active = over 0.2 and 3.5 SD of the protein, either way, in both replicates (recomputed)
[1] = compound: CC1=C(C=C(C=C1)NC(=O)C2=CC(=CC=C2)C(C)(C)C#N)NC3=CC4=C(C=C3)N=CN(C4=O)C
Summary of the method: (§1)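 K562 cells at 2×10^6 cells/mL were treated with 10 μM compound for 30 min. Aliquots were heated for 3 min across 48°C-58°C, pooled, and extracted in PBS with 0.5% NP-40 at 4°C; soluble protein was the supernatant after 21,000xg for 90 min. Soluble protein was quantified by TMTpro 16plex LC-MS/MS with channel sums equalised, and reported as log2 fold change in thermal stability against DMSO controls, with values from duplicates.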

[2] = compound: CC1=C(C=C(C=C1)NC(=O)C2=CC(=CC=C2)N(C)C)NC(=O)C3=CC=C(C=C3)O
Summary of the method: as §1

[3] = compound: CC1=CC=C(C=C1)SC2=C3C=C(SC3=CN=C2)C(=O)N
Summary of the method: as §1

[4] = compound: CC1=NC(=CC=C1)C2=C(N=C(N2)C(C)(C)C)C3=CC4=NC=CN=C4C=C3
Summary of the method: as §1

[5] = compound: CCCCN(Cc1ccc(C(=O)NO)cc1)C(=O)Nc1ccccc1 [Nexturastat A]
Summary of the method: as §1

[6] = compound: CCCS(=O)(=O)Nc1ccc(F)c(C(=O)c2c[nH]c3ncc(-c4ccc(Cl)cc4)cc23)c1F [vemurafenib]
Summary of the method: as §1

[7] = compound: CCCS(=O)(=O)Nc1ccc(F)c(C(=O)c2c[nH]c3ncc(Cl)cc23)c1F
Summary of the method: as §1

[8] = compound: CCCc1cc(C)[nH]c(=O)c1CNC(=O)c1cc(-c2ccnc(N3CCN(C)CC3)c2)cc2c1cnn2C(C)C
Summary of the method: as §1

[9] = compound: CCN(CC)Cc1ccc2cc(COC(=O)Nc3ccc(C(=O)NO)cc3)ccc2c1 [givinostat]
Summary of the method: as §1

[10] = compound: CCN(CCCOc1ccc2c(Nc3cc(CC(=O)Nc4cccc(F)c4)[nH]n3)ncnc2c1)CCOP(=O)(O)O [barasertib]
Summary of the method: as §1

Measured: log2 fold change

IPO11 isoform 2 (UniProt Q9UI26)
Sequence of UniProt Q9UI26 (Q9UI26 whole entry, looked up): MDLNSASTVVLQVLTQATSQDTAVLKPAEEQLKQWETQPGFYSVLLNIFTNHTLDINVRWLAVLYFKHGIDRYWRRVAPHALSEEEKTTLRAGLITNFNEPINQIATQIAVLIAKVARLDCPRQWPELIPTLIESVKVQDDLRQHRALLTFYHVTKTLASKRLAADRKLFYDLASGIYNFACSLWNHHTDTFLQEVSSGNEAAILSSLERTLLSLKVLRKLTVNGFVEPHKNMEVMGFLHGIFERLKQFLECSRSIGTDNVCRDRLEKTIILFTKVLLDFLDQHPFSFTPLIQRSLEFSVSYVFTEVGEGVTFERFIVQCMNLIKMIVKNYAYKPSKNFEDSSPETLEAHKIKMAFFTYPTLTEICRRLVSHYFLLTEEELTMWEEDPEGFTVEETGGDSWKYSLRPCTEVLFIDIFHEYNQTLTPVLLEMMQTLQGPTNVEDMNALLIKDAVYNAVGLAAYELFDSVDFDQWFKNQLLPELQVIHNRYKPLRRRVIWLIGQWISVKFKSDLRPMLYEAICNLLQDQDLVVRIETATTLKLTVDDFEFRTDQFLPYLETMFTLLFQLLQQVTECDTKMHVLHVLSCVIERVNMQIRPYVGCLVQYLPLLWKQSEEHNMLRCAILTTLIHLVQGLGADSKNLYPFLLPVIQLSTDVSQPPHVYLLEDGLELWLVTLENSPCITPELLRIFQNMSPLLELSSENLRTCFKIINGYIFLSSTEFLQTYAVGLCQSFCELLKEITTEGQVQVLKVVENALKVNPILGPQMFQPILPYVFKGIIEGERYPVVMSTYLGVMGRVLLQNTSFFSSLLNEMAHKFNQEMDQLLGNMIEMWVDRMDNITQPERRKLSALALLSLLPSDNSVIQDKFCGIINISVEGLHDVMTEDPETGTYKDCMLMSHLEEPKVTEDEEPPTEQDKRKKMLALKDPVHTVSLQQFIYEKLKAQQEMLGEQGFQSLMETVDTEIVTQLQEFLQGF
inactive: [1] 0.028 | [2] 0.004 | [3] 0.024 | [4] 0.047 | [5] -0.002 | [6] 0.052 | [7] 0.082 | [8] -0.031 | [9] -0.031 | [10] 0.014

LTO1 (UniProt Q8WV07)
Sequence of UniProt Q8WV07 (Q8WV07 whole entry, looked up): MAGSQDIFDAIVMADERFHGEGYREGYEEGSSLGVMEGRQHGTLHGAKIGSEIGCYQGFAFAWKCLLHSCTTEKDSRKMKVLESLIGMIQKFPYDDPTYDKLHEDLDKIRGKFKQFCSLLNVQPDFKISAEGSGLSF
inactive: [1] 0.021 | [2] -0.042 | [3] -0.021 | [4] -0.009 | [5] 0.245 | [6] 0.101 | [7] 0.027 | [8] 0 | [9] -0.121 | [10] -0.04

MAP2K7 isoform 4 (UniProt O14733)
inactive: [1] -0.068 | [2] 0.003 | [3] -0.008 | [4] 0.009 | [5] -0.031 | [6] -0.01 | [7] 0.009 | [8] -0.026 | [9] -0.019 | [10] 0.016

ITM2B (UniProt Q9Y287)
inactive: [1] 0.01 | [2] -0.052 | [3] 0.036 | [4] -0.046 | [5] -0.05 | [6] -0.101 | [7] -0.016 | [8] -0.482 | [9] 0.001 | [10] 0.076

ITPRIP (UniProt Q8IWB1)
inactive: [1] -0.044 | [2] 0.007 | [3] -0.01 | [4] 0.081 | [5] 0.005 | [6] 0.02 | [7] 0.061 | [8] -0.099 | [9] 0.007 | [10] 0.023

MEPCE (UniProt Q7L2J0)
inactive: [1] 0.077 | [2] 0.025 | [3] -0.014 | [4] -0.252 | [5] -0.057 | [6] 0.062 | [7] 0.083 | [8] 0.05 | [9] -0.04 | [10] 0.025

IPO9 (UniProt Q96P70)
Sequence of UniProt Q96P70 (Q96P70 whole entry, looked up): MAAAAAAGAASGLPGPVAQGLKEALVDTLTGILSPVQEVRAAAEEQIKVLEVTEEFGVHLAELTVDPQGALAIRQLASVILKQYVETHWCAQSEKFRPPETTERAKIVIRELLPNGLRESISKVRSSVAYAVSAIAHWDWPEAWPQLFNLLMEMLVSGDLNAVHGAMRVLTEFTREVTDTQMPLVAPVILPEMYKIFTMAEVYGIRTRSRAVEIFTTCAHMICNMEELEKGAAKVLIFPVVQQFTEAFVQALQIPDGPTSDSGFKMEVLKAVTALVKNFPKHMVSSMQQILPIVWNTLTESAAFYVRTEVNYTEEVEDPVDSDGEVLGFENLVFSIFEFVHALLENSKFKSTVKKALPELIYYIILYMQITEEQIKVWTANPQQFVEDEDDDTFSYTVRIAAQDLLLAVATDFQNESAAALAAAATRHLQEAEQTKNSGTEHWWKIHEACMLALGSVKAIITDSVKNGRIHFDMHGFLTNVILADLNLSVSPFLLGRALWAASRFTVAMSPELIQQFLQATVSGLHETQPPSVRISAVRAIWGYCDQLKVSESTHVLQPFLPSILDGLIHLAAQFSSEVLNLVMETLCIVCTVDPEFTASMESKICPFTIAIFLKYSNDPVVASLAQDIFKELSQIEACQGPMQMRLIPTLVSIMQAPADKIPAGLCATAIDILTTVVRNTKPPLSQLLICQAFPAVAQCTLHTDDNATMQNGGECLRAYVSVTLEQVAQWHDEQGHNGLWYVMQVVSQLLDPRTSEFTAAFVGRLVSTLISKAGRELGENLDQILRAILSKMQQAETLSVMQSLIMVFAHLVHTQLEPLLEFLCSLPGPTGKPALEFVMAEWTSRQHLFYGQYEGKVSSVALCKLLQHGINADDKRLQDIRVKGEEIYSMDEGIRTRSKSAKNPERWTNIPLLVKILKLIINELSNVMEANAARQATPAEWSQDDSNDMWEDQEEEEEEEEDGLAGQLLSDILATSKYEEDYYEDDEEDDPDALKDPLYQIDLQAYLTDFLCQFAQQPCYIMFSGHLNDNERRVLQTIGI
inactive: [1] 0.029 | [2] 0.033 | [3] 0 | [4] -0.001 | [5] -0.075 | [6] 0.079 | [7] 0.075 | [8] -0.022 | [9] -0.018 | [10] 0.025

LMNB1 (UniProt P20700)
Sequence of UniProt P20700 (P20700 whole entry, looked up): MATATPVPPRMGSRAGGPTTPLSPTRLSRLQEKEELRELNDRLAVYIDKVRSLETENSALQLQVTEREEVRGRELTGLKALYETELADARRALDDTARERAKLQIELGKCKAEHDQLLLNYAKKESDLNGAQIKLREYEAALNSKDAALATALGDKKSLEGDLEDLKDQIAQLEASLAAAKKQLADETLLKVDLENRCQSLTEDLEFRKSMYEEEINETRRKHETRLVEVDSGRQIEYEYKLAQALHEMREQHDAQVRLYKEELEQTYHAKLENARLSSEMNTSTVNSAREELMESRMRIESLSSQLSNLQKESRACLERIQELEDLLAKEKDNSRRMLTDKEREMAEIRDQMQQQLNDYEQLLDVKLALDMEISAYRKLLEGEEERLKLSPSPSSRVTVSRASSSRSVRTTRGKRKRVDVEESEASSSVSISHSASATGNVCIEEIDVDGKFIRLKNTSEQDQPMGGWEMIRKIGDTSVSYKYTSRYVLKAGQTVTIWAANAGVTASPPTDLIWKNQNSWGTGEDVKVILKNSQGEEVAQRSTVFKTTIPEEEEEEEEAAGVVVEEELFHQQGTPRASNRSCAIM
inactive: [1] -0.019 | [2] 0.027 | [3] -0.046 | [4] -0.012 | [5] -0.045 | [6] 0.1 | [7] 0.065 | [8] -0.029 | [9] 0.002 | [10] 0.021

IWS1 (UniProt Q96ST2)
inactive: [1] -0.083 | [2] 0.007 | [3] -0.015 | [4] -0.02 | [5] 0.029 | [6] 0.046 | [7] -0.003 | [8] -0.017 | [9] 0.051 | [10] 0.002

LNPK (UniProt Q9C0E8)
Sequence of UniProt Q9C0E8 (Q9C0E8 whole entry, looked up): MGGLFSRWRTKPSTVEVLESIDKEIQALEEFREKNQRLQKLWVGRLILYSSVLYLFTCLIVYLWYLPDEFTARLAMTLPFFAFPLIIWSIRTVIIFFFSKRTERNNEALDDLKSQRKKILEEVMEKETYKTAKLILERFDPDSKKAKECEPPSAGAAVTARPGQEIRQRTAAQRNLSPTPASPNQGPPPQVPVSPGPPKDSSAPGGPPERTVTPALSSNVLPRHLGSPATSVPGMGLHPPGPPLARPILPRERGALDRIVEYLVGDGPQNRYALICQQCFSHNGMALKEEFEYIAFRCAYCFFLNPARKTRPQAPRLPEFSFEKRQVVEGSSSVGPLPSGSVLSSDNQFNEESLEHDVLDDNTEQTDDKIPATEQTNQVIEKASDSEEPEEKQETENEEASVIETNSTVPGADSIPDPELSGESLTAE
inactive: [1] -0.011 | [2] 0.01 | [3] -0.038 | [4] 0.016 | [5] -0.023 | [6] -0.042 | [7] -0.027 | [8] -0.028 | [9] -0.018 | [10] 0.012

MDN1 (UniProt Q9NU22)
inactive: [1] -0.023 | [2] -0.021 | [3] 0.034 | [4] 0.061 | [5] -0.009 | [6] 0.02 | [7] 0.074 | [8] 0.027 | [9] 0.083 | [10] 0.047

MAST4 (UniProt O15021)
inactive: [1] 0.003 | [2] -0.246 | [3] 0.061 | [4] 0.044 | [5] -0.08 | [6] 0.021 | [7] 0.055 | [8] 0.072 | [9] -0.024 | [10] 0.028

LUC7L (UniProt Q9NQ29)
Sequence of UniProt Q9NQ29 (Q9NQ29 whole entry, looked up): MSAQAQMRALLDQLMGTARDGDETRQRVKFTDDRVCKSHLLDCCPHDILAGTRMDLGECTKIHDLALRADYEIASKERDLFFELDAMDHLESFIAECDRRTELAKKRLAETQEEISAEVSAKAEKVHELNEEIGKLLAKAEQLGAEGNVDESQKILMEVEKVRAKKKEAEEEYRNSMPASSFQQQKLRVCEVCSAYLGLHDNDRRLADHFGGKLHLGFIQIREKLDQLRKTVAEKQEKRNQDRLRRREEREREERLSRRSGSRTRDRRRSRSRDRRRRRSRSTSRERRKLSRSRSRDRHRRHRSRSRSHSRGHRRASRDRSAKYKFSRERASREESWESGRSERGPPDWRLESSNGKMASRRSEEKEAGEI
inactive: [1] 0.028 | [2] 0.003 | [3] -0.022 | [4] -0.021 | [5] 0.054 | [6] -0.007 | [7] -0.004 | [8] 0.027 | [9] -0.034 | [10] -0.01

MFSD5 isoform 2 (UniProt Q6N075)
inactive: [1] 0.038 | [2] 0.015 | [3] -0.078 | [4] 0.064 | [5] -0.014 | [6] 0.023 | [7] -0.118 | [8] -0.039 | [9] -0.039 | [10] 0.122

MCU (UniProt Q8NE86)
inactive: [1] 0 | [2] 0.051 | [3] 0.094 | [4] 0.002 | [5] 0.002 | [6] 0.026 | [7] 0.022 | [8] -0.075 | [9] 0.013 | [10] 0.014

LIMA1 isoform 4 (UniProt Q9UHB6)
inactive: [1] -0.082 | [2] 0.133 | [3] -0.014 | [4] 0.033 | [5] 0.004 | [6] 0.061 | [7] 0.011 | [8] -0.033 | [9] 0.032 | [10] -0.025

LIAS (UniProt O43766)
Sequence of UniProt O43766 (O43766 whole entry, looked up): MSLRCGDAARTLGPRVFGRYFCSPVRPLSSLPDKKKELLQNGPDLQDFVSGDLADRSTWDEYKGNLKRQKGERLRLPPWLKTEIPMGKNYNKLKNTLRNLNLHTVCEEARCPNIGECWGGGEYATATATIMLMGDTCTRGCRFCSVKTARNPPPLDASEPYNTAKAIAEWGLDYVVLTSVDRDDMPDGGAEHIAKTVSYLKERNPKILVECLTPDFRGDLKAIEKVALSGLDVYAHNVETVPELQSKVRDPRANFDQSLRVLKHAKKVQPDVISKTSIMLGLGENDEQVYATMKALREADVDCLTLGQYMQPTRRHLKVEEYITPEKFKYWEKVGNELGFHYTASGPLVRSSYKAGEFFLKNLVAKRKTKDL
inactive: [1] -0.044 | [2] 0.119 | [3] -0.128 | [4] -0.002 | [5] -0.057 | [6] -0.013 | [7] -0.13 | [8] -0.01 | [9] -0.06 | [10] -0.001

MICU2 (UniProt Q8IYU8)
Sequence of UniProt Q8IYU8 (Q8IYU8 whole entry, looked up): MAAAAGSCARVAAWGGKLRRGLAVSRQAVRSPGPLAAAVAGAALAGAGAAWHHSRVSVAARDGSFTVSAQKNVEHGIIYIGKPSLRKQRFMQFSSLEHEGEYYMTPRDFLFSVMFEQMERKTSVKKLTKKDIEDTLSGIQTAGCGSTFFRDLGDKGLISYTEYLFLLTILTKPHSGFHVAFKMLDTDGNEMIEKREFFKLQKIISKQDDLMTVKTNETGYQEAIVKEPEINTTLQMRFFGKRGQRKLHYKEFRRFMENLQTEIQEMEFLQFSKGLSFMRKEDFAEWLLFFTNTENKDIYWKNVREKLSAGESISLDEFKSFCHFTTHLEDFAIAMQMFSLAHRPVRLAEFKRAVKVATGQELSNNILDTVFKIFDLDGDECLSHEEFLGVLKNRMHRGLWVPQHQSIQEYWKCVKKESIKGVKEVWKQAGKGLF
inactive: [1] 0.022 | [2] 0.067 | [3] 0.091 | [4] 0.05 | [5] 0.198 | [6] 0.053 | [7] 0.183 | [8] 0.042 | [9] -0.009 | [10] 0.079

KTN1 (UniProt Q86UP2)
inactive: [1] -0.071 | [2] -0.051 | [3] 0.014 | [4] -0.002 | [5] 0.141 | [6] 0.012 | [7] 0.027 | [8] 0.034 | [9] 0.022 | [10] 0.033

MAGOHB (UniProt Q96A72)
inactive: [1] -0.002 | [2] -0.062 | [3] 0.008 | [4] 0.067 | [5] -0.026 | [6] 0.037 | [7] 0.04 | [8] -0.069 | [9] 0.003 | [10] 0.007

MAPKAPK2 (UniProt P49137)
inactive: [1] 0.077 | [2] 0.082 | [3] -0.008 | [4] 0.019 | [5] -0.047 | [6] 0.074 | [7] 0.045 | [8] 0.038 | [9] 0.026 | [10] -0.001

LMNB2 (UniProt Q03252)
inactive: [1] -0.022 | [2] 0.015 | [3] -0.025 | [4] 0.063 | [5] -0.04 | [6] 0.019 | [7] 0.045 | [8] -0.014 | [9] 0.047 | [10] 0.039

IGFBP2 (UniProt P18065)
Sequence of UniProt P18065 (P18065 whole entry, looked up): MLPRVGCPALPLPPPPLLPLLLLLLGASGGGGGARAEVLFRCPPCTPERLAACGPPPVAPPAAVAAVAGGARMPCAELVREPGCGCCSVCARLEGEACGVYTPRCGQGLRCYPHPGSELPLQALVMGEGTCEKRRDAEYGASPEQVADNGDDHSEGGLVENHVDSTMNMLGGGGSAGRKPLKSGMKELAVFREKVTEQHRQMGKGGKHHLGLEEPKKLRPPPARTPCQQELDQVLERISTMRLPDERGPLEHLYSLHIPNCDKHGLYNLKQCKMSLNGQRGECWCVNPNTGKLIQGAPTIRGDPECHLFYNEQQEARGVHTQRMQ
inactive: [1] -0.154 | [2] 0.173 | [3] 0.201 | [4] 0.349 | [5] 0.106 | [6] 0.262 | [7] -0.003 | [8] -0.409 | [9] 0.056 | [10] 0.012

LIMD1 (UniProt Q9UGP4)
inactive: [1] 0 | [2] 0.009 | [3] 0.037 | [4] -0.012 | [5] -0.022 | [6] 0.024 | [7] 0.084 | [8] 0.019 | [9] 0.02 | [10] -0.017

LDAH isoform 2 (UniProt Q9H6V9)
Sequence of UniProt Q9H6V9 (Q9H6V9 whole entry, looked up): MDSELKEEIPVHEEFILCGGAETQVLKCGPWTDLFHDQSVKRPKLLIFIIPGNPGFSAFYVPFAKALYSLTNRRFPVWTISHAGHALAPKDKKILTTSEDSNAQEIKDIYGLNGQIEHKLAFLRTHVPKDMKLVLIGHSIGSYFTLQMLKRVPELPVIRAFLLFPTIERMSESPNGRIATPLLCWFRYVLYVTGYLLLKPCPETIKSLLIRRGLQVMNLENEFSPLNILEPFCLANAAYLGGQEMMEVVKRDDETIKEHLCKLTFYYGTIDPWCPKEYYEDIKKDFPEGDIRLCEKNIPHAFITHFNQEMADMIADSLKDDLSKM
inactive: [1] -0.026 | [2] -0.008 | [3] 0 | [4] -0.024 | [5] 0.032 | [6] 0.044 | [7] 0.024 | [8] -0.04 | [9] 0.059 | [10] 0.031

KIF3A (UniProt Q9Y496)
inactive: [1] -0.041 | [2] -0.013 | [3] -0.076 | [4] 0 | [5] 0.029 | [6] -0.002 | [7] 0.062 | [8] 0.045 | [9] 0.074 | [10] -0.041

L2HGDH (UniProt Q9H9P8)
inactive: [1] 0.03 | [2] 0.009 | [3] 0.021 | [4] -0.046 | [5] -0.102 | [6] 0.015 | [7] -0.042 | [8] -0.081 | [9] -0.016 | [10] 0.011

MAP4 (UniProt P27816)
inactive: [1] -0.006 | [2] 0.007 | [3] -0.018 | [4] -0.01 | [5] 0.003 | [6] -0.018 | [7] -0.007 | [8] 0.002 | [9] -0.004 | [10] -0.046

LPIN1 isoform 7 (UniProt Q14693)
inactive: [1] -0.022 | [2] 0.018 | [3] -0.022 | [4] -0.026 | [5] -0.023 | [6] -0.004 | [7] 0.015 | [8] 0.029 | [9] 0.012 | [10] 0.023
